This is an account of results in paper PMC7862700, “An all-to-all approach to the identification of sequence-specific readers for epigenetic DNA modifications on cytosine”.

Holding throughout (assay): DAPPL (digital affinity profiling via proximity ligation, sequencing); 10 mM Tris-HCl pH 7.5, 50 mM NaCl, 1 mM DTT, 4% glycerol, room temperature, 30 min; GST-TFs on glutathione beads, 16-mer random dsDNA library, 0.1% formaldehyde crosslink after washing; high values mean tight binding
Common to all, as to details: protein: recombinant; tags: N-terminal GST; dsDNA, one strand shown

Assay [1] has as its target T1, ELK1 (Homo sapiens, UniProt P19419 1-428).
T1 sequence: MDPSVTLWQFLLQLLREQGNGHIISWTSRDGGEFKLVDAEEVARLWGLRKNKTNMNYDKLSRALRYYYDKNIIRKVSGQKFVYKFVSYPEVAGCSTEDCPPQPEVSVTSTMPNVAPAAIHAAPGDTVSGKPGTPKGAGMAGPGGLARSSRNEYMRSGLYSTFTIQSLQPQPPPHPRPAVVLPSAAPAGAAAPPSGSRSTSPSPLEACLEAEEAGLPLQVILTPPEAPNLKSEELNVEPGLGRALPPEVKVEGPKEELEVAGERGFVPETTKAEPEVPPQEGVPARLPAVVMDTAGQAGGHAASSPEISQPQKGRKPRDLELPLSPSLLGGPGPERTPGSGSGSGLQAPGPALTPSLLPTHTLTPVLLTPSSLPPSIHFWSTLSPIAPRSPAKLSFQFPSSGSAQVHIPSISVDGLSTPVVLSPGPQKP
In a few lines: (§1)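 The binding signal reported is, for every hexamer, its read frequency for a factor over its read frequency for the tag-only sample. Reads came from pools of yeast-expressed, GST-fused human transcription factors on glutathione beads, barcoded with DNA and mixed with that sample, which were incubated with 200 nmole of a random double-stranded 16-mer DNA library in Tris/NaCl/DTT/glycerol buffer at room temperature for 30 min. After washing, the pools were crosslinked with 0.1% formaldehyde, proximity-ligated with BsaI/T4 ligase for 1 h at 37 °C, PCR-amplified and sequenced on an Illumina NextSeq500.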

Assay [2] addresses T2, GABPA (Homo sapiens, UniProt Q06546 1-454).
T2 sequence: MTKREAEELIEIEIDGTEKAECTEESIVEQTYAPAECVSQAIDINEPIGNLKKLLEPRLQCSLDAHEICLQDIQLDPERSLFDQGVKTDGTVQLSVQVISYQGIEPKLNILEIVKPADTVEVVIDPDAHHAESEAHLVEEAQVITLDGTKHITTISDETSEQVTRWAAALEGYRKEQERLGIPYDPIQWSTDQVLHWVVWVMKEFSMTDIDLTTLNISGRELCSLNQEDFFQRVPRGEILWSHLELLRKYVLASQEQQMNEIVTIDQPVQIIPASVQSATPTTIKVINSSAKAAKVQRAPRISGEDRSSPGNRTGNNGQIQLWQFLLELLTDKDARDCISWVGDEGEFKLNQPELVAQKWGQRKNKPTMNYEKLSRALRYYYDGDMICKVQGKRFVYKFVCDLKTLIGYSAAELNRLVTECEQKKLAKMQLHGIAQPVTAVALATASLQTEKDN
An outline of the steps: as §1

Assay [3] concerns the target T3, EHF (Homo sapiens, UniProt Q9NZC4 1-300).
T3 sequence: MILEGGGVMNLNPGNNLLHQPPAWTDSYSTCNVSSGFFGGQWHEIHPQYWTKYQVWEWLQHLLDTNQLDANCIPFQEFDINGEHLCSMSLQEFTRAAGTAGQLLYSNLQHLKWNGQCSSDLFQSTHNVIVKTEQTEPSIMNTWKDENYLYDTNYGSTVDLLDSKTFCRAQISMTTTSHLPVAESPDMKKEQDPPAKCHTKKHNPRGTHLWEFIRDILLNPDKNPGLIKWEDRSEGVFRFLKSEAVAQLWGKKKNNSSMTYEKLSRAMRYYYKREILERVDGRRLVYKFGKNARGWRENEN
An outline of the steps:
as §1

In assay [4] the target is T4, FEV (Homo sapiens, UniProt Q99581 1-238).
T4 sequence: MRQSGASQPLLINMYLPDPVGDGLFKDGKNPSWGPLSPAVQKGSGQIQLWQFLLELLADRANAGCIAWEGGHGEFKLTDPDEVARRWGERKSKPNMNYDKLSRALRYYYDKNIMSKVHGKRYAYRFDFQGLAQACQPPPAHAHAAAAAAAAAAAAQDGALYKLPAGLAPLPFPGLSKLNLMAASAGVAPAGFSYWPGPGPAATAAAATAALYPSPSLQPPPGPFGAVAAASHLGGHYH
In a few lines: as §1

Assay [5] has as its target ETV5 (Homo sapiens, UniProt P41161 1-510). In a few lines:
as §1

In assay [6] the target is T5, ELK4 (Homo sapiens, UniProt P28324-2 1-405).
T5 sequence: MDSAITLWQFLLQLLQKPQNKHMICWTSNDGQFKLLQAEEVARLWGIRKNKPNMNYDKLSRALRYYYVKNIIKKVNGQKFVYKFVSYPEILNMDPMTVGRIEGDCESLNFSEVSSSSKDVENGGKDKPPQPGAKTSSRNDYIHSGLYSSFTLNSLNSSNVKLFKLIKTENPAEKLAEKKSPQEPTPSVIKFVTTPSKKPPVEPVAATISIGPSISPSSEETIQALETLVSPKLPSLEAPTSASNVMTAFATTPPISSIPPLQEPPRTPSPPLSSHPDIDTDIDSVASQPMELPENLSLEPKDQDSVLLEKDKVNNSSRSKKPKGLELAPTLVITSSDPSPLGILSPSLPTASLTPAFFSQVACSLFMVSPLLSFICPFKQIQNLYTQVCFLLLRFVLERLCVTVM
An outline of the steps: as §1

For assay [7], the target named is T6, ETV2 (Homo sapiens, UniProt O00321 1-342).
T6 sequence: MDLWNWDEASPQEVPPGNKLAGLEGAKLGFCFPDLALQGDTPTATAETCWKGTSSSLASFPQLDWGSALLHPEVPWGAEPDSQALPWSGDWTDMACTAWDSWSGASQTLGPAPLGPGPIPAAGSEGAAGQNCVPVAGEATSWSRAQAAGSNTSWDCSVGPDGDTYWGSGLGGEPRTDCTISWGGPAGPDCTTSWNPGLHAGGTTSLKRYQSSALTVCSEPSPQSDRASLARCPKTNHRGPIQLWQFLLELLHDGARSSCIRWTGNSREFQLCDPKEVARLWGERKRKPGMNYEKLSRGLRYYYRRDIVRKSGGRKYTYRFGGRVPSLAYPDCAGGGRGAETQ
An outline of the steps:
as §1

Assay [8] has as its target T7, ELF3 (Homo sapiens, UniProt P78545 1-371).
T7 sequence: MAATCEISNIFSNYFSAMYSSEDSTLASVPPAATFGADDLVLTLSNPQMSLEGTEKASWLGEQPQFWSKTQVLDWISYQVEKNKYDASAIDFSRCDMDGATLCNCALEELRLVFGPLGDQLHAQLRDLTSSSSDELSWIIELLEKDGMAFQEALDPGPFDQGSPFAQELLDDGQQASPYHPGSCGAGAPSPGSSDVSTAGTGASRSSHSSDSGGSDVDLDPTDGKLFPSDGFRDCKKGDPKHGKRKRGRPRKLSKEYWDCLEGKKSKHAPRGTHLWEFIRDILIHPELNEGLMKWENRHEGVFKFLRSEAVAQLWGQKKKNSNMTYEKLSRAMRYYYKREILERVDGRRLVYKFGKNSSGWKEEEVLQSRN
An outline of the steps:
as §1

Assay [9] concerns the target ETV1 (Homo sapiens, UniProt P50549 1-477). An outline of the steps:
as §1

Assay [10] deals with T8, ERF (Homo sapiens, UniProt P50548 1-548).
T8 sequence: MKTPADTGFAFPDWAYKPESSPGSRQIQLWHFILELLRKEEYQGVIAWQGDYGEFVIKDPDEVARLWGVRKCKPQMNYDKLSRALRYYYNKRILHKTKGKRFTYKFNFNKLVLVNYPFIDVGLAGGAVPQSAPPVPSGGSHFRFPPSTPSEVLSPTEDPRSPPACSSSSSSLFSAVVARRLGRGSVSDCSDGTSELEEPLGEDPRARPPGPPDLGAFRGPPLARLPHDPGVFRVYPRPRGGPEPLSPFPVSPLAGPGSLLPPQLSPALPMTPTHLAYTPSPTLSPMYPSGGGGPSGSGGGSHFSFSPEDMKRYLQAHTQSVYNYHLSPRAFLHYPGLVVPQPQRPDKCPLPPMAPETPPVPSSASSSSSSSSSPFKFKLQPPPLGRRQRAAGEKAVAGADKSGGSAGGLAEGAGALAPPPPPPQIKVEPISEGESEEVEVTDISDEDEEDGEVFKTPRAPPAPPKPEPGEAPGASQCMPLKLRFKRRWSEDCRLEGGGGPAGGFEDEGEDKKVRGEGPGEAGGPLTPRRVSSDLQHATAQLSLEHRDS
An outline of the steps: as §1

The target of assay [11] is T9, ETS2 (Homo sapiens, UniProt P15036 1-469).
T9 sequence: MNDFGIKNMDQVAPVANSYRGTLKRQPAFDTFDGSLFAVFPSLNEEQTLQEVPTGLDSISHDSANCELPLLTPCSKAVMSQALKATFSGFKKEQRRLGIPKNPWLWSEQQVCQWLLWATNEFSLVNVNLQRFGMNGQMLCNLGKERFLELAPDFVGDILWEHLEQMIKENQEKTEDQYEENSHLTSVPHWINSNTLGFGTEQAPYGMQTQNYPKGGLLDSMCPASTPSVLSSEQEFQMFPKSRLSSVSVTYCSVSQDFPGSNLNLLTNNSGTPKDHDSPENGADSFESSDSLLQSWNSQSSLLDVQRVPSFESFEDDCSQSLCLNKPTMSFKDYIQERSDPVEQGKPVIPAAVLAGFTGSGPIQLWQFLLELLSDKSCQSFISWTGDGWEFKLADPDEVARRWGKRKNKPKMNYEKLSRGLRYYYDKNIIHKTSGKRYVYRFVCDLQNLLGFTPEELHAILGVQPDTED
An outline of the steps: as §1

In assay [12] the target is T10, SPDEF (Homo sapiens, UniProt O95238 1-335).
T10 sequence: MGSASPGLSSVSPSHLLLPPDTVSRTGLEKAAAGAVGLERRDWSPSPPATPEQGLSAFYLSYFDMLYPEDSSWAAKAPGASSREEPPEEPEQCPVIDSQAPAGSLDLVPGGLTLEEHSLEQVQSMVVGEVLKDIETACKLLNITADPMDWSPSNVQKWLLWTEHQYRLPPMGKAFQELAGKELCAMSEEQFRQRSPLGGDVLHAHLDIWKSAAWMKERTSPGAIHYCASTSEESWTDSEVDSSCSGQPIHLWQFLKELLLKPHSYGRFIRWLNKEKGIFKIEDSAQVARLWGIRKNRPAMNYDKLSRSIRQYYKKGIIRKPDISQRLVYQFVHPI
An outline of the steps:
as §1

ETV5, sequence (P41161 whole entry): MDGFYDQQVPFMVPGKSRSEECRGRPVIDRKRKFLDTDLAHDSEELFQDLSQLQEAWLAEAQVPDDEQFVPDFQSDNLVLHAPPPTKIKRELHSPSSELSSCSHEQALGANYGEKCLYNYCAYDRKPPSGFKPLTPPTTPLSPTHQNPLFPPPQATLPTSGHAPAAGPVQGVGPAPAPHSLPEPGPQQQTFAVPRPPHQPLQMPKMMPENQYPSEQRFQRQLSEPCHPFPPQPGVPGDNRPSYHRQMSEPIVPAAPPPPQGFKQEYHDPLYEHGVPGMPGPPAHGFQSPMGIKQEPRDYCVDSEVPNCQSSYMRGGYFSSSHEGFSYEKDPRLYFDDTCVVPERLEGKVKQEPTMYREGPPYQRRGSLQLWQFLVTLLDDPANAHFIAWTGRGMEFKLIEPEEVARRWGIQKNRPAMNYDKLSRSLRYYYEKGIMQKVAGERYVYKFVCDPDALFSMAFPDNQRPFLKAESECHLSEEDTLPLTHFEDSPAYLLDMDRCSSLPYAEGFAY
ETV1, sequence (P50549 whole entry): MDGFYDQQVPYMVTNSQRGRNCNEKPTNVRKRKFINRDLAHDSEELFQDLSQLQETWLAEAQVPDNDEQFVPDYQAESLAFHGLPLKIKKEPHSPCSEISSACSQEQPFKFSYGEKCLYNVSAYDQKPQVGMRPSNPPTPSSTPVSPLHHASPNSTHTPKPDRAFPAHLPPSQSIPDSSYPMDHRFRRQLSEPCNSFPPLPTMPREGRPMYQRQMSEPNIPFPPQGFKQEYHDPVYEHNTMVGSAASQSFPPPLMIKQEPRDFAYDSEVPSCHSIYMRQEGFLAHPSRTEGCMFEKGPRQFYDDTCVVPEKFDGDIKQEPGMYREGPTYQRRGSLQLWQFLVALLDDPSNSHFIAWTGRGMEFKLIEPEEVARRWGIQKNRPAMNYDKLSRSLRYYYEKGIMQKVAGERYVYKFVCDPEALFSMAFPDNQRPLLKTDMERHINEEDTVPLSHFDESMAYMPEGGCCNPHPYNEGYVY

Take AGCCAC: the binding signal is 1.04 fold enrichment (6-mer frequency, TF over GST control) in [1]; 1.01 fold enrichment (6-mer frequency, TF over GST control) in assay [2]; 1.05 fold enrichment (6-mer frequency, TF over GST control) in assay [3]; 1.04 fold enrichment (6-mer frequency, TF over GST control) in assay [4]; 1.01 fold enrichment (6-mer frequency, TF over GST control) in assay [5]; 1.03 fold enrichment (6-mer frequency, TF over GST control) in [6]. Moreover, the binding signal was 1.07 fold enrichment (6-mer frequency, TF over GST control) in assay [7]; 1.06 fold enrichment (6-mer frequency, TF over GST control) in assay [8]; 1.04 fold enrichment (6-mer frequency, TF over GST control) in assay [9]; 1.01 fold enrichment (6-mer frequency, TF over GST control) in [10]; 1.05 fold enrichment (6-mer frequency, TF over GST control) in [11]; 1.05 fold enrichment (6-mer frequency, TF over GST control) in [12].
